Bioassay records (PubChem BioAssay)
Tau fibril ThT – inhibitors of human tau fibril formation, thioflavin T binding | Potency, µM (doses to about 57.4 µM), without a hit: top-dose activity, negative = inhibition, actives largely listed as inhibitors | recombinant tau K18 P301L, heparin-induced fibrillization, ThT fluorescence | 270,000 compounds, 2.1% hits | P10636; further: potency means the concentration at half of the fitted maximal effect; nearly all actives have a fitted effect of over 55% in size
Target sequence (P10636 561-689 P618L limits assumed): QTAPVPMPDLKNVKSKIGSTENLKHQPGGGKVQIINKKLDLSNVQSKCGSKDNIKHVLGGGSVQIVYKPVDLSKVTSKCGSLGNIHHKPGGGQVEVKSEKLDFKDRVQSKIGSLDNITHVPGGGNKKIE
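In this qHTS, human K18 P301L tau is incubated with compound and heparin for 6 hr at 37 C, and Thioflavin T fluorescence then reports fibril load.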
Sfp PPTase inh – inhibitors of Bacillus subtilis Sfp phosphopantetheinyl transferase; Q9F4F7; Biochemical Sfp PPTase activity, qHTS; Potency, µM, without a hit: largest response in the series, negative = inhibition, usual class: inhibitors; 310,000 compounds, 3.5% hits;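 further: the enzyme is Sfp with the accession as filed and its product quenches rhodamine fluorescence; potency means the concentration at half of the fitted maximal effect; 0% = enzyme reaction without inhibitor and -100% = no enzyme wells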
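Fluorescence-quenching assay: 15 nM Sfp-PPTase preincubated 15 min at room temperature with compound, then 5 uM rhodamine-CoA and 12.5 uM BHQ-2-labelled YbbR peptide added. Fluorescence (ex 525/em 598 nm) read at start and after 30 min; difference gives rate.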
G9a block – G9a (human) methyltransferase inhibition; Q96KQ7; G9a H3K9 monomethylation, AlphaScreen, 2 h; Potency, µM (highest dose often 102 µM), without a hit: at the highest dose activity, negative = inhibition, hits mostly inhibitors; 350,000 compounds, 8.8% hits; further: potency means the concentration at half of the fitted maximal effect; nearly all actives have a fitted effect of over 75% in size
Target sequence (Q96KQ7 913-1193 limits assumed): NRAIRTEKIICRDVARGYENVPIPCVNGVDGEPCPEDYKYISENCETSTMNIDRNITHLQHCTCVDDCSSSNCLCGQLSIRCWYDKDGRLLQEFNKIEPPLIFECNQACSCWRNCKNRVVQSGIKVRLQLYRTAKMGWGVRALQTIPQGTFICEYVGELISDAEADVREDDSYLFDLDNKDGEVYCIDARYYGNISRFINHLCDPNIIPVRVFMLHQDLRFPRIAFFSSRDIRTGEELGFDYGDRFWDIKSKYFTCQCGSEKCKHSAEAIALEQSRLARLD
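AlphaScreen read-out: biotin-H3K9 peptide (500 nM) methylation by 20 nM enzyme with 20 uM SAM, 2 h at room temperature after 15 min compound preincubation; anti-monomethyl H3K9 antibody plus donor/acceptor beads, 10 min dark.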
Tau fluor cs – counter-screen for tau fibril formation inhibitors | tau K18 P301L (four-repeat tau fragment) Alexa594 fluorescence, heparin fibrillization | Potency, µM (highest dose often 57.7 µM), without a hit: at the top dose activity change, negative = decrease | 280,000 compounds, 0.93% hits; further: potency means the concentration at half of the fitted maximal effect; nearly all actives have a fitted effect of over 55% in size
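Human K18 P301L tau (15 uM unlabeled plus 0.24 uM Alexa 594-labeled, final) in 100 mM sodium acetate pH 7 was mixed with compound and 20 uM heparin and incubated 6 hr at 37 C.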
Tau fibril FP – inhibitors of human tau fibril formation; K18 P301L tau heparin fibrillization, Alexa594 FP, 6 h; P10636; Potency, µM (titrated, usually from 57.7 µM), for the others: at the top dose activity, negative = inhibition, actives largely listed as inhibitors; 280,000 compounds, 0.39% hits; further: potency means the concentration at half of the fitted maximal effect; nearly all actives have a fitted effect of over 55% in size
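Human tau K18 […] P301L fragment, 15 uM unlabeled plus 0.24 uM Alexa 594-labeled tau (final), with compound and 20 uM heparin in 100 mM sodium acetate pH 7; 6 hr at 37 C, then Alexa 594 FP read.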
FBPA coupling cs – coupling enzyme interference in Giardia aldolase counter-screen. coupling enzyme system counterscreen, AmpLite Red fluorescence. activity change, negative = inhibition, % at 58.2 µM, hits read low. 290,000 compounds, 0.67% hits; in the data active means activity change below about -30%
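Fluorescence at 525 nm excitation and 598 nm emission measured inhibition of the coupled detection system without aldolase. Compounds (at 57.5 uM final) were preincubated 10 min at room temperature with coupling enzyme reagent before a 20 min substrate/AmpLite Red step.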
Starred values were filed as active, the others as inactive; ! = a repeat was not active; [ ] = remark or other dose. Most compounds without a hit are left out; they make up all but 11% or so of the library. Unless noted, the call rests on the fitted dose curve; in most records, active means well fitted curve in the direction sought with a large enough effect; inconclusive means small, poorly fitted or top-dose-only effect, or another doubt; inactive means no such curve, though single readings can be large; an effect the other way counts as inactive or inconclusive. Unless noted, on the % scale 0 is the no-effect control and ±100 the full control effect.

O=[N+]([O-])c1ccccc1S(=O)(=O)N1CCN(Cc2cc3c(cc2O)OCO3)CC1 was read as Tau fibril ThT inconclusive, Sfp PPTase inh 3%, G9a block 2.5µM*, Tau fluor cs 11µM*[quencher], Tau fibril FP inconclusive and FBPA coupling cs -4.
For O=C(NCCN1CCN(c2cccc(Cl)c2)CC1)c1ccc(CSc2nc3ccncc3[nH]2)cc1 the results were Tau fibril ThT inconclusive, Sfp PPTase inh 5%, G9a block 50µM*, Tau fluor cs inconclusive, Tau fibril FP inconclusive and FBPA coupling cs 3.
Screening Cc1cccc(N2NC(=O)/C(=C/c3ccc(-c4ccc(Cl)c(C(=O)O)c4)o3)C2=O)c1 returned Tau fibril ThT 7.1µM*, Sfp PPTase inh -12%, G9a block 13µM*, Tau fluor cs inconclusive, Tau fibril FP inconclusive and FBPA coupling cs 9.
For CC(C)c1ccc(N2C(=O)C(Cl)=C(N3CCOCC3)C2=O)cc1 the results were Sfp PPTase inh 14%, G9a block 10% and FBPA coupling cs 1.
Screening COc1ccc(NC(=O)Cn2nc(C(=O)O)c3ccccc3c2=O)cc1Cl returned Sfp PPTase inh -5%, G9a block 13% and FBPA coupling cs -1.
For CC(=O)O[C@@]1(C(C)=O)CCC2C3C=C(Cl)C4=CC(=O)CC[C@]4(C)C3CC[C@]21C (stereo partly drawn) the results were Tau fibril ThT -12%, Sfp PPTase inh -10%, G9a block -23%[2.33 µM], Tau fluor cs -18%, Tau fibril FP -12% and FBPA coupling cs -1.
For COc1ccc(OCc2nc(C#N)c(NCc3ccccc3Cl)o2)cc1 the results were Tau fibril ThT -13%, G9a block -46%[59 µM], Tau fluor cs inconclusive and Tau fibril FP -3%.
`C=CCn1c(SCC(=O)NC(=O)NCc2ccco2)nc2sc(C)c(C)c2c1=O` gave Tau fibril ThT -6%, Sfp PPTase inh 9%, G9a block 20%, Tau fluor cs 1%, Tau fibril FP 3% and FBPA coupling cs 0.
COC(=O)c1cc2c(ccn2-c2ccc(F)cc2)n1Cc1cccc(OC)c1 was read as Tau fibril ThT -14%, Sfp PPTase inh 16%, G9a block -4%, Tau fluor cs -29%, Tau fibril FP -8% and FBPA coupling cs -2.
`COc1cc(C)c(NC(=S)Nc2ccc(C)c(Cl)c2)cc1OC` gave Tau fibril ThT -2%, Sfp PPTase inh -44%, G9a block inconclusive, Tau fluor cs -20%, Tau fibril FP 1% and FBPA coupling cs 0.
For COC(=O)c1ccc(N2NC(=O)/C(=C/c3cc(OC)c(O)c(OC)c3)C2=O)cc1 the results were Sfp PPTase inh -28%, G9a block 2.8µM* and FBPA coupling cs -5.
Screening CC1(C)C(=O)N(CCN2CCC(C(=O)c3ccc(F)cc3)CC2)c2ccccc21 returned Tau fibril ThT -11%, G9a block 20µM*!, Tau fluor cs -13% and Tau fibril FP 6%.
O=C(c1cccc(F)c1)N1CCN(Cc2ccco2)CC1 was read as Tau fibril ThT -5%, Sfp PPTase inh -7%, G9a block 32µM*, Tau fluor cs -4%, Tau fibril FP 10% and FBPA coupling cs 3.
For COc1ccc(Cl)cc1S(=O)(=O)Nc1ncn[nH]1 the results were Sfp PPTase inh -7%, G9a block 79µM* and FBPA coupling cs 2.
Cn1c(SCC(=O)Nc2nc3ccccc3s2)ncc(C(=O)Nc2ccc(Cl)cc2)c1=O was read as Tau fibril ThT inconclusive, G9a block -5%[59 µM], Tau fluor cs -15% and Tau fibril FP -10%.
CN(C)c1ccc(/C=N/NC(=O)c2cc(=O)[nH]c3ccccc23)cc1 was read as Tau fibril ThT -12%, Sfp PPTase inh 5%, Tau fluor cs -1%, Tau fibril FP 7% and FBPA coupling cs 4.
`OC1NC(=S)N(c2ccccc2)C1O` (stereo not drawn) gave Tau fibril ThT -1%, Sfp PPTase inh 4%, Tau fluor cs 8%, Tau fibril FP 0% and FBPA coupling cs 3.
Cc1cccn2c(=O)c3cc(C(=O)NCc4ccccc4Cl)sc3nc12 was read as Tau fibril ThT -4%, G9a block 3%[59 µM], Tau fluor cs -5% and Tau fibril FP inconclusive.
COc1ccc(N2CCN(c3nc4ccccc4n3CC(=O)c3ccccc3)CC2)cc1 was read as Tau fibril ThT inconclusive, Sfp PPTase inh inconclusive, G9a block 14µM*, Tau fluor cs -25%, Tau fibril FP 11% and FBPA coupling cs 1.
For COc1ccccc1N1CCN(Cc2ccc(O)c3ncccc23)CC1 the results were Tau fibril ThT inconclusive, Sfp PPTase inh -18%, G9a block inconclusive, Tau fluor cs -24%, Tau fibril FP 1% and FBPA coupling cs -21.
For COc1ccc(/C=C2\SC(c3ccc(C)cc3)=NC2=O)cc1OC the results were Tau fibril ThT 11µM*, Sfp PPTase inh inconclusive, G9a block 2.2µM*, Tau fluor cs inconclusive, Tau fibril FP inconclusive and FBPA coupling cs -1.
`Cc1ccc(Cn2ncc3c(NCCCN(C)C)ncnc32)cc1` gave Sfp PPTase inh 11%, G9a block inconclusive and FBPA coupling cs 1.
For S=c1[nH]nc(C2CCCCC2)n1/N=C/c1cccc(Cl)c1Cl the results were Sfp PPTase inh -3%, G9a block 8.9µM* and FBPA coupling cs -1.
For CN1CCSc2ccc(C(=O)Nc3cccc(F)c3)cc21 the results were Tau fibril ThT inconclusive, Sfp PPTase inh -25%, G9a block 15%, Tau fluor cs 22µM*[quencher], Tau fibril FP inconclusive and FBPA coupling cs -12.
CC[n+]1c(/C=C2\C=C(C)CC(C)C2)sc2ccccc21 (stereo not drawn) was read as Tau fibril ThT inconclusive, Sfp PPTase inh 35µM*, G9a block inconclusive, Tau fluor cs -29%, Tau fibril FP inconclusive and FBPA coupling cs -6.
`Cc1ccc(Cl)c(OCC(=O)Nc2sc(C)c(C)c2C#N)c1` gave Tau fibril ThT -6%, Sfp PPTase inh -27%, G9a block 45µM*, Tau fluor cs -4%, Tau fibril FP -4% and FBPA coupling cs 1.
For O=C(Oc1cccc(C(=S)N2CCOCC2)c1)c1cc([N+](=O)[O-])cc([N+](=O)[O-])c1 the results were Tau fibril ThT inconclusive, Sfp PPTase inh 0%, G9a block 35µM*, Tau fluor cs 20µM*[quencher], Tau fibril FP -1% and FBPA coupling cs -4.
`CC1=C/C(=N\OS(=O)(=O)c2ccccc2)C(C)=CC1=O` gave Tau fibril ThT 14µM*, Sfp PPTase inh -11%, G9a block 20µM*, Tau fluor cs inconclusive, Tau fibril FP inconclusive and FBPA coupling cs -88*.
COc1ccc(NCC(=O)N/N=C/c2cc([N+](=O)[O-])ccc2N2CCCC2)cc1 was read as Tau fibril ThT 11µM*, Sfp PPTase inh 2%, G9a block 8.9µM*, Tau fluor cs inconclusive, Tau fibril FP 18% and FBPA coupling cs -10.
CCc1nn(CC(=O)NCCc2ccc(OC)cc2OC)c(=O)c2cc3sccc3n12 was read as Tau fibril ThT 9%, G9a block 1%[59 µM], Tau fluor cs 16% and Tau fibril FP -8%.
